# Assay results reported in PubChem BioAssay (NCATS).
# Records with an inconclusive call do not appear. Unmarked numbers belong to inactive results. Activity calls are given as the source filed them. Calls come from the whole dose curve; as a rule, active = well fitted inhibition curve with a large enough effect; inconclusive = small, poorly fitted or top-dose-only effect; inactive = flat fitted curve, though single readings scatter.
# Columns and labels:
# Experiment in all cases: Cytotoxic Profiling of Annotated Libraries Using Quantitative High-Throughput Screening (AID 1296008); note: nearly all actives have a fitted effect of over 60% in size
# Details in all cases: Five cell lines viability, CellTiter-Glo ATP luminescence, 48-72 h; max response: stronger effect = lower value
# HaCat = system: HaCat
# Summary of the method: (§1)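 Cytotoxicity was measured as CellTiter-Glo ATP luminescence, read after 10 min at room temperature. Compound treatment of the cells lasted 48 or 72 hr at 37 degrees Celsius in a qHTS format.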
# KB-3-1 = system: KB-3-1
# Summary of the method: as §1
# NIH3T3 = system: NIH3T3
# Summary of the method: as §1
# % is set by controls: 0 for no effect and ±100 for the full control effect; potency is the fitted concentration of half-maximal effect.
compound,measurement,setting,value
COc1cc(N2CCOCC2)ccc1Nc1ncc(Cl)c(Nc2ccccc2NS(C)(=O)=O)n1,Potency,HaCat,4.61 µM (active)
same,Potency,KB-3-1,2.31 µM (active)
same,Potency,NIH3T3,6.51 µM (active)
CN=C(N)NCCCCC/C=C(/C)CC(C)C1OC(=O)C(C)C(O)/C=C/C(C)C(O)CC(O)C(C)C(O)CCC(C)C(O)CC2(O)OC(CC(OC(=O)CC(=O)O)CC(O)CC(O)C(C)C(O)/C(C)=C/CCC1C)CC(O)C2O (centres undefined),max response,HaCat,-0.878%
same,max response,KB-3-1,1.79%
same,max response,NIH3T3,1.75%
COc1c2c(c(C)c3c1C(=O)OC3)OC1(C)CC(O)C34OC(OC)(OC3(C)C)C(O)CC4(C)C1C2 (centres undefined),max response,HaCat,-21.2%
same,outcome,KB-3-1,inactive
same,max response,NIH3T3,-1.37%
CC(NC(=O)CCc1nc2ccccc2c(=O)[nH]1)c1ccccc1 (centres undefined),max response,HaCat,-2.07%
same,max response,KB-3-1,-4.27%
same,max response,NIH3T3,2.87%
CCC(C)C(=O)OC1CC(C)C=C2C=CC(C)C(CCC(O)CC(O)CC(=O)O)C21 (centres undefined),max response,HaCat,-2.56%
same,max response,KB-3-1,5.43%
same,max response,NIH3T3,-8.16%
C=C(C(=O)O)C1CC(O)C2(C)CCCC(=C)C2C1 (centres undefined),max response,HaCat,-8.7%
same,max response,KB-3-1,-0.72%
same,max response,NIH3T3,2.65%
CCOc1ccc2nc(SCCN3CCOCC3)[nH]c2c1,max response,HaCat,4.78%
same,max response,KB-3-1,-9.7%
same,max response,NIH3T3,0.835%
C/C1=C\CCC2=C[C@@H](OC2=O)c2c(C)coc2C1,max response,HaCat,-3.91%
same,max response,KB-3-1,2.55%
same,max response,NIH3T3,-21.8%
NC[C@@](O)(c1ccc(Cl)cc1)c1ccc(-c2cn[nH]c2)cc1,Potency,HaCat,8.2 µM (active)
same,Potency,KB-3-1,11.6 µM (active)
same,Potency,NIH3T3,5.17 µM (active)
COC(=O)C1=COC(O[C@@H]2O[C@H](CO)[C@@H](O)[C@H](O)[C@H]2O)[C@H]2[C@@H]1[C@H](OC(=O)CCc1ccc(O)cc1)C[C@]2(C)O (some centres undefined),max response,HaCat,-1.18%
same,max response,KB-3-1,-2.46%
same,max response,NIH3T3,2.76%
COc1cccc(Nc2ncnn3ccc(CN4CC[C@@H](N)[C@H](O)C4)c23)c1,Potency,HaCat,0.0058 µM (active)
same,max response,KB-3-1,-14.7%
same,Potency,NIH3T3,0.517 µM (active)
C=C1CC2C(C)(CCC(=O)O)C(C(C)(C)O)CCC2(C)C2C(=O)OC(C)(C(=O)OC)C(=O)C12C (centres undefined),max response,HaCat,4.3%
same,outcome,KB-3-1,inactive
same,max response,NIH3T3,-2.52%
CC(=O)O[C@H]1[C@H](O[C@H]2[C@@H]3C=CO[C@@H](O[C@@H]4O[C@H](CO)[C@@H](O)[C@H](O)[C@H]4O)[C@@H]3[C@@]3(CO)O[C@@H]23)O[C@@H](C)[C@H](OC(=O)/C=C/c2ccccc2)[C@H]1OC(=O)/C=C/c1ccccc1,max response,HaCat,-13%
same,outcome,KB-3-1,inactive
same,max response,NIH3T3,0.432%
CC(C)C(N)C(=O)OCCOCn1cnc2c(=O)[nH]c(N)nc21 (centres undefined),max response,HaCat,-13.5%
same,max response,KB-3-1,-4.91%
same,max response,NIH3T3,1.39%
COC1CC(OC2CCC3(C)C(=CCC4C3C(OC(C)=O)C(OC(=O)/C=C/c3ccccc3)C3(C)C(C(C)O)CCC43O)C2)OC(C)C1OC1CC(OC)C(OC2OC(C)C(OC3OC(CO)C(O)C(O)C3O)C(OC)C2O)C(C)O1 (centres undefined),max response,HaCat,0.93%
same,max response,KB-3-1,-1.59%
same,max response,NIH3T3,0.895%
CC1(CCOC2OC(CO)C(O)C(O)C2O)CCC23OC2(C1)C(O)CC1C(C)(C(=O)O)CCCC13C (centres undefined),max response,HaCat,3.2%
same,max response,KB-3-1,8.97%
same,max response,NIH3T3,0.419%
C[C@@H]1[C@H]2[C@H](O[C@@H]3O[C@H](CO)[C@@H](O)[C@H](O)[C@H]3O)OC=C(C(=O)O)[C@H]2C[C@@H]1O,max response,HaCat,-4.56%
same,max response,KB-3-1,-0.849%
same,max response,NIH3T3,-4.16%
CC1(C)CC[C@]2(C(=O)O)CC[C@]3(C)C(=CCC4[C@@]5(C)CC[C@H](O[C@@H]6O[C@H](C(=O)O)[C@@H](O[C@@H]7OC[C@@H](O)[C@H](O)[C@H]7O)[C@H](O)[C@H]6O)C(C)(C)C5CC[C@]43C)C2C1O (some centres undefined),max response,HaCat,-24%
same,outcome,KB-3-1,inactive
same,max response,NIH3T3,-13.7%
C=C1C(=O)O[C@H]2[C@H]1CC/C(C)=C/CC[C@@]1(C)O[C@@H]21,max response,HaCat,-3.65%
same,max response,KB-3-1,-4.28%
same,max response,NIH3T3,0.479%
CC1=CC(=O)CC(C)(C)C1/C=C/C(C)O[C@@H]1O[C@H](CO)[C@@H](O)[C@H](O)[C@H]1O[C@@H]1OC[C@](O)(CO)[C@H]1O (some centres undefined),max response,HaCat,4.57%
same,max response,KB-3-1,2.75%
same,max response,NIH3T3,3.26%
C[C@@H]1O[C@@H](O[C@H]2[C@@H]3C=CO[C@@H](O[C@@H]4O[C@H](CO)[C@@H](O)[C@H](O)[C@H]4O)[C@@H]3[C@@]3(CO)O[C@@H]23)[C@H](OC(=O)/C=C/c2ccc(O)c(O)c2)[C@H](O)[C@H]1O,max response,HaCat,1.24%
same,max response,KB-3-1,6.2%
same,max response,NIH3T3,-3.69%
CC1OC(OCC2OC(OC3CCC4(C)C(CCC5(C)C4CC=C4C6CC(C)(C)CCC6(C(=O)OC6OC(CO)C(O)C(O)C6O)CCC45C)C3(C)CO)C(O)C(O)C2O)C(O)C(O)C1O (centres undefined),max response,HaCat,2.13%
same,max response,KB-3-1,9.22%
same,max response,NIH3T3,0.258%
CC(=O)N[C@@H](CCCCN)C(=O)N(C)[C@@H](CC(C)C)C(=O)N[C@H](C(=O)N(C)[C@@H](Cc1ccccc1)C(=O)N[C@H](Cc1ccccc1)C(N)=O)C(C)C,max response,HaCat,-11.8%
same,outcome,KB-3-1,inactive
same,max response,NIH3T3,-4.99%
